Out of some 5,500 compounds screened, about 2,000 (36%) were called active. Inconclusive results (about 18%) are left out. Cut-off read from the data, not from the text of the source: active = normalized growth mostly below about 0.91 (no sharp cut-off); inconclusive = no clear call, values can overlap the other calls; inactive = mostly above about 0.92. This is one part of the list.
Test: chemical genetic growth profiling, strain panel (AID 1159580);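 note: tested at 20 µM; growth read once vehicle control cultures reached saturation at 30 °C; 1 = growth at the plate median or of vehicle wells; lower values mean less growth of the strain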
Details: S. cerevisiae deletion strains, growth OD

Measured: normalized growth

CNC[C@H](O)c1ccc(O)c(O)c1
inactive: locus YAL013W, strain DEP1, active compounds read low 1.01 | locus YAL040C, strain CLN3, active compounds read low 1.04 | locus YCL061C, strain MRC1 (second series), active compounds read low 1 | locus YDR150W, strain NUM1, active compounds read low 1 | locus YDR363W, strain ESC2, active compounds read low 0.993 | locus YER002W, strain NOP16, active compounds read low 1.01 | locus YGR078C, strain PAC10, active compounds read low 1.02 | locus YJR075W, strain HOC1, active compounds read low 1 | locus YNL175C, strain NOP13, active compounds read low 1.01 | locus YNL197C, strain WHI3, active compounds read low 1.01 | locus YNL224C, strain SQS1, active compounds read low 1.01 | locus YNL322C, strain KRE1, active compounds read low 0.997 | locus YOR083W, strain WHI5 (second series), active compounds read low 1.02 | locus YPL241C, strain CIN2, active compounds read low 1

Source: PubChem BioAssay AID1159580 (chemical genetic matrix, 2015)
